In PubChem BioAssay (EPA / NIEHS) one finds outcome and AC50 data, which are given here for 40 compounds.

Active and inactive are the calls of the source. How the source made its calls: active means hit-call score of the fitted dose curve at least 0.9, where 1 is the maximum; inactive means score below 0.9.

A word on the AC50: it is the concentration at which the activity in the assay is half-maximal.

Read-out in the experiment: Pro-epidermal growth factor (Homo sapiens) (UniProt P01133)
In words: LTEA_HepaRG_EGF: Life Technologies and Expression Analysis (LTEA) Assay for Epidermal growth factor (EGF) using HepaRG (AID 2283489). The settings on record: mRNA level, 48 h; actives raise or lower the signal. As for the experimental part: LTEA_HepaRG is a cell based, multiplexed-readout assay that uses HepaRG, a human liver cell line, with measurements taken at 48 hours after chemical dosing on a 96-well plate.LTEA_HepaRG_EGF is one of 102 assay component(s) measured in the LTEA HepaRG cell culture assay. It is a marker of Cell proliferation, survival, death.Data from the assay component LTEA_HepaRG_EGF was analyzed into 1 endpoint. This assay endpoint, LTEA_HepaRG_EGF, was analyzed with bidirectional fitting relative to DMSO as the negative control and baseline of activity. Using a type of inducible reporter, measures of mRNA induction for gain or loss-of-signal activity can be used to understand regulation of transcription factor activity. To generalize the intended target to other relatable targets, this assay endpoint is annotated to the growth factor intended target family, where the subfamily is EGF-like domain.
A total of 1060 chemcials from the ToxCast library were tested in eight-point concentration-response experiments. Cell culture and cytotoxicity assays were conducted at Thermo Fisher Scientific's Custom Services facility (Madison, WI). A single lot of human HepaRG cells (Thermo Fisher Scientific, Frederick, MD) was used for the cell culture experiments. 96-well format collagen type I coated plates of human HepaRG cells were prepared using established methods. Briefly, cryopreserved HepaRG cells were thawed, plated at a density of approximately 100,000 cells/well in HepaRG Thaw, Plate, and General Purpose media (HPRG770, Thermo Fisher Scientific), and incubated for 48 hours. 0.5% DMSO was selected as vehicle control to balance the requisite need of DMSO in HepaRG cultures to maintain differentiation (for example, baseline metabolism, proportions of hepatocytes vs. cholangiocytes), while enabling further hepatic receptor pathway activation (for example, PXR and CAR) in response to chemical exposure. 48 hours after plating, the culture medium was replaced with HepaRG Serum-Free Incudtion Media. Cells were exposed to each test chemical in duplicate and maintained in CO2 incubators for another 48 hours. Chemical plates were thawed to room temperature and 200x concentrations of treatment groups were prepared. 8-point conentration-reponse curves were made with the highest exposure at 100 uM, followed by half-log dilutions, all in 0.5% DMSO. Each test plate contained variouse controls, induction positive controls (1mM phenobarbital), cytotoxicity positive controls ([…] aflatoxin B1), vehicle controls (0.5% DMSO), and total lysis controls (0.5% DMSO). Cell morphology images were taken using an Essen IncuCyte FLR automated microscope, with six 96-well plates imaged in about 24 minutes. Images were captured and exported and JPEG files. Spent culture media was transfered to black-well plates for the LDH assay, and remaining media was sorted at -80 C for later use. Cells were treated with RLT buffer and frozen until shipped for gene expression analysis. Total RNA was isolated from the cell suspension in 75 uL of Buffer RLT (Qiagen, Germantown, MD 20874) by Quintiles/Expression Analysis (Durham, NC) using a custom isolation procedure. Total RNA from each plate well was transferred to a preamplification plate. Fluidigm's 96.96 Dynamic ArrayTM (Fluidigm, Amsterdam, the Netherlands) technology was used for gene expression analyses by quantitative reverse transcription polymerase chain reaction (qRT-PCR, performed by Quintiles/Expression Analysis, Durham, NC)89. Standard TaqManTM Assays (Applied Biosystems/ThermoFisher Scientific, Foster City, CA) were used to assess the expression of 93 genes selected based on their selectivity and sensitivity to important hepatic receptors known to be modulated by environmental chemicals; importance in human hepatocyte functionality; and hepatotoxicity. […]
On to `CCCCCCCCCCCCCO`, for which the call was inactive.
As for `CN1CCN(Cc2cc(-c3ccc4[nH]c(=O)oc4c3)co2)[C@@H](c2ccc(F)cc2)C1`, the result was inactive.
Regarding `Cc1cccc([N+](=O)[O-])c1C`, the outcome was inactive.
Regarding `CCCc1cc(=O)[nH]c(=S)[nH]1`, the result was inactive.
Take `CC(CO)OC(C)CO` (stereo not given) (tested in a mixture with another compound): the compound was called inactive.
Regarding `Cc1cccc(Nc2cc(Cl)nc(SCC(=O)O)n2)c1C`, the compound was classed as inactive.
Regarding `CCOC(=O)C(C)(C)Oc1ccc(Cl)cc1`, the compound was called inactive.
With `C[Si]1(C)O[Si](C)(C)O[Si](C)(C)O[Si](C)(C)O1`, the outcome was inactive.
Still for that read-out and setting: for `CCCCCCCCCCCCCCCC` the value was “inactive”; for `NCC1(Cc2noc(=O)[nH]2)CCCCC1`, “inactive”.
In the case of `CN[C@H]1CC[C@@H](c2ccc(Cl)c(Cl)c2)c2ccc(S(N)(=O)=O)cc21`, the compound was called inactive.
`C=CCc1ccc(O)c(OC)c1`: the call was inactive.
Still for that read-out and setting: for `O=C(O)Cc1ccccc1Nc1c(Cl)cccc1Cl` the value was “inactive”.
As to `COc1cc(-c2nc(NC(=O)c3cc4cc(C)cc(C)c4n3CC(=O)O)sc2CCC2CCCCC2)c(OC)cc1Cl`, the AC50 was 29.1 µM (active).
`COC(=O)c1ccc(O)cc1`: the compound was classed as inactive.
For `NC(=O)Cn1c(=O)cc(CCN2CCN(c3nccc4sccc34)CC2)c2ccc(F)cc21`, the compound was called inactive.
Consider `Cc1cc(=O)[nH]c(=S)[nH]1`, for which the outcome was inactive.
Consider `C[C@]12C=CC(=O)C=C1CC[C@@H]1[C@@H]2C(=O)C[C@@]2(C)[C@H]1CC[C@]2(O)C(=O)CO`, for which the outcome was inactive.
For `CC1(C)CC(N=C=O)CC(C)(CN=C=O)C1` (stereo not given), the compound was classed as inactive.
On the same count and under the same terms, for `CCOc1ccc2c(c1)C(C)=CC(C)(C)N2` the value was “inactive”; for `Cc1nc(-c2ccc3c(c2)CCN(CCC2CCC(NC(=O)/C=C/c4ccc(F)cc4)CC2)CC3)no1` (stereo not given), “inactive”.
As to `O=c1c(O)c(-c2ccc(O)c(O)c2)oc2cc(O)cc(O)c12`, the outcome was inactive.
On the same count and under the same terms, to `Cc1ccc(C)c(O)c1C` belongs “inactive”; to `CCCCCCCCCCC`, “inactive”; to `CCCCCC(=O)O`, “inactive”.
`COCCOCCOC`: the AC50 was 1.09 µM (active).
On to `Cc1nc(C)nc(N2C[C@@H](C)N(c3ccnc([C@@H](C)O)n3)[C@@H](C)C2)n1`, for which the outcome was inactive.
With `CC(=O)OC/C=C(\C)CCC=C(C)C`, the compound was classed as inactive.
For the compound `COc1ccc(C)cc1N`, the compound was classed as inactive.
Same read-out and setting: for `CN1CCCC1=O` the value was “inactive”; for `NS(=O)(=O)c1cc2c(cc1Cl)NCNS2(=O)=O`, “inactive”.
As to `CCCCCCCCCCO`, the compound was called inactive.
Same read-out and setting: to `CNC(=O)[C@H]1O[C@@H](n2cnc3c(NCc4cc(Cl)ccc4OCc4cc(C)no4)ncnc32)[C@H](O)[C@@H]1N` belongs “inactive”; to `CCCCCCOCCO`, “inactive”.
For `CCCCc1ccc2c(n1)[C@@H](c1ccc(OC)cc1C[C@H](C)C(=O)O)[C@H](C(=O)O)[C@H]2c1ccc2c(c1)OCO2`, the outcome was inactive.
Consider `CCCCN(CCCC)CCCC`, for which the compound was classed as inactive.
For the compound `Nc1nc(N)c2nc(CNc3ccc(C(=O)N[C@@H](CCC(=O)O)C(=O)O)cc3)cnc2n1`, the call was inactive.
Regarding `CCOC(=O)CCC(=O)OCC`, the result was inactive.
`CC=Cc1ccc(O)c(OC)c1`: the outcome was inactive.
Consider `CCCCC(CC)COC(=O)CC(C(=O)OCC(CC)CCCC)S(=O)(=O)O` (stereo not given), for which the outcome was inactive.
